Assay results taken from the supplement of paper PMC13380429.
Where a name gives a salt, the structure may show the parent alone.

System: Vero E6 infected with SARS-CoV-2
Assay: inhibition of SARS-CoV-2 cytopathic effect; higher = more antiviral protection, active = above 15
Conditions: 48 h

Measured: inhibition of SARS-CoV-2 cytopathic effect

C[N@+]1(CC2CC2)CC[C@]23c4c5ccc(O)c4O[C@H]2C(=O)CC[C@@]3(O)[C@H]1C5 [methylnaltrexone]
inactive: 1 nM 1.92% | 8.33 nM -0.19% | 100 nM 1.95% | 833.33 nM 1.11% | 10000 nM 1.64%

CC1(c2ccccc2)OC(C(=O)O)=CC1=O (stereo not given) [acifran]
inactive: 1 nM 0.88% | 8.33 nM 4.17% | 100 nM 2.12% | 833.33 nM -3.24% | 10000 nM 2.64%

O=c1[nH]c2ccccc2n1CCCN1CCC(n2c(=O)[nH]c3cc(Cl)ccc32)CC1 [domperidone]
inactive: 1 nM 0.36% | 8.33 nM -0.12% | 100 nM 1.41% | 833.33 nM 2.23% | 10000 nM -3.31%

CC[C@@H]1C(=O)N(C)c2cnc(Nc3ccc(C(=O)N[C@H]4CC[C@H](N5CCN(CC6CC6)CC5)CC4)cc3OC)nc2N1C(C)C [volasertib]
inactive: 1 nM 4.01% | 8.33 nM -1.24% | 100 nM -0.02% | 833.33 nM -9.3% | 10000 nM -14.9%

Cc1ccnc2c1NC(=O)c1cccnc1N2C1CC1 [nevirapine]
inactive: 1 nM -0.06% | 8.33 nM 2.22% | 100 nM 0.61% | 833.33 nM 0.25% | 10000 nM 0.49%

O=C(Nc1ccncc1)C(=O)c1cn(Cc2ccc(Cl)cc2)c2ccccc12 [indibulin]
inactive: 1 nM 1.08% | 8.33 nM 1.94% | 100 nM 0.77% | 833.33 nM 0.68% | 10000 nM -6.21%

CCn1cc(C(=O)O)c(=O)c2ccc(-c3ccncc3)cc21 [rosoxacin]
inactive: 1 nM -1.03% | 8.33 nM -0.12% | 100 nM -1.66% | 833.33 nM -2.14% | 10000 nM 3.73%

O=C1OC2(c3ccc(O)cc3Oc3cc(O)ccc32)c2ccccc21 [fluorescein]
inactive: 1 nM -8.63% | 8.33 nM -9.87% | 100 nM -11.5% | 833.33 nM -5.06% | 10000 nM -7.22%

O=c1ncccn1[C@@H]1O[C@H](CO)[C@@H](O)[C@H]1O [zebularine]
inactive: 1 nM -2.02% | 8.33 nM -1.31% | 100 nM 1.93% | 833.33 nM 1.42% | 10000 nM -1.45%

C[C@@H]1[C@H](O)[C@@H](C)/C=C/C=C/C=C/C=C/C=C/C=C/C=C/[C@H](O[C@@H]2O[C@H](C)[C@@H](O)[C@H](N)[C@@H]2O)C[C@@H]2O[C@](O)(C[C@@H](O)C[C@@H](O)[C@H](O)CC[C@@H](O)C[C@@H](O)CC(=O)O[C@H]1C)C[C@H](O)[C@H]2C(=O)O [amphotericin-b]
inactive: 1 nM -1.34% | 8.33 nM 0.44% | 100 nM -1.99% | 833.33 nM -0.45% | 10000 nM 3.31%

CC(c1cc2ccccc2s1)N(O)C(N)=O (stereo not given) [zileuton]
inactive: 1 nM -2.05% | 8.33 nM -0.81% | 100 nM 1.43% | 833.33 nM -1.9% | 10000 nM -1.8%

C[C@H]1C[C@H]2[C@@H]3CCC4=CC(=O)C=C[C@]4(C)[C@H]3C(=O)C[C@]2(C)[C@@]1(O)C(=O)CO [Betapar (Meprednisone)]
inactive: 1 nM 0.88% | 8.33 nM 0.92% | 100 nM 2.1% | 833.33 nM 0.12% | 10000 nM 4.2%

O=S(=O)(O)NC1CCCCC1 [cyclamic-acid]
inactive: 1 nM -3.13% | 8.33 nM 1.15% | 100 nM 1.07% | 833.33 nM 0.19% | 10000 nM -3.53%

CC(=O)Nc1ccc(C(=O)Nc2ccccc2N)cc1 [tacedinaline]
inactive: 1 nM 1.04% | 8.33 nM 1.48% | 100 nM -0.39% | 833.33 nM -3.01% | 10000 nM -1.74%

Cn1cc(-c2cnn3c(N)c(Br)c([C@@H]4CCCNC4)nc23)cn1
inactive: 1 nM 0.61% | 8.33 nM 0.92% | 100 nM 2.32% | 833.33 nM 2.1% | 10000 nM 0.48%

COc1ccc(S(=O)(=O)Nc2cc(Cl)cc(Cl)c2OC)cc1N1CCNCC1
inactive: 1 nM -1.83% | 8.33 nM 1.03% | 100 nM 1.96% | 833.33 nM 5.17% | 10000 nM -2.32%

CN(C)CCN(Cc1ccccc1)c1ccccn1 [tripelennamine]
inactive: 1 nM 1.72% | 8.33 nM 2.84% | 100 nM 0.58% | 833.33 nM -0.69% | 10000 nM -1.94%

N#Cc1c(O)c2c(-c3ccc(-c4ccccc4O)cc3)csc2[nH]c1=O
inactive: 1 nM -1.57% | 8.33 nM -3.91% | 100 nM -1.86% | 833.33 nM 0.75% | 10000 nM 3.92%

Nc1nc2cc(-c3ccc4ncc(C(=O)N5CCOCC5)n4c3)ccc2o1
inactive: 1 nM 0.78% | 8.33 nM 5.87% | 100 nM 4.68% | 833.33 nM 3.05% | 10000 nM -2.33%

CO[C@@H]1[C@@H](OC(N)=O)[C@@H](O)[C@H](Oc2ccc3c(O)c(NC(=O)c4ccc(O)c(CC=C(C)C)c4)c(=O)oc3c2C)OC1(C)C [novobiocin]
inactive: 1 nM -2.55% | 8.33 nM -2.69% | 100 nM 2.34% | 833.33 nM 0.52% | 10000 nM 0.14%

O=C(O)c1cccnc1 [niacin]
inactive: 1 nM 1.07% | 8.33 nM 0.1% | 100 nM 0.52% | 833.33 nM 0.71% | 10000 nM 4.53%

CS(=O)(=O)Nc1c(O)ccc2c1CCC[C@H]2C1=NCCN1
inactive: 1 nM 1.13% | 8.33 nM -1.43% | 100 nM -1.29% | 833.33 nM 0.49% | 10000 nM -3.82%

O=S1(=O)CCN(CN2CCS(=O)(=O)NC2)CN1 [taurolidine]
inactive: 1 nM 0.08% | 8.33 nM 2.04% | 100 nM -0.86% | 833.33 nM -0.85% | 10000 nM 0.19%

C[C@H](Nc1cc2c(-c3ccc4c(c3)OCO4)noc2cn1)c1ccccc1
inactive: 1 nM 0.3% | 8.33 nM -0.01% | 100 nM -0.1% | 833.33 nM -0.91% | 10000 nM -1.26%

CC(=O)O[C@H]1CC[C@@]2(C)C(=CC[C@@H]3[C@@H]2CC[C@]2(C)C(c4cccnc4)=CC[C@@H]32)C1 [abiraterone-acetate]
inactive: 1 nM -0.73% | 8.33 nM 0.99% | 100 nM -0.37% | 833.33 nM -1.43% | 10000 nM -0.75%

O=C(/C=C/c1cccc(F)c1)NC1CC1 [cinflumide]
inactive: 1 nM 2.05% | 8.33 nM 3.3% | 100 nM 0.17% | 833.33 nM 2.25% | 10000 nM 8.23%

CN1CCN(c2cc(-c3ccccc3)nc(N)n2)CC1
inactive: 1 nM 2.02% | 8.33 nM 3.76% | 100 nM 2.45% | 833.33 nM 4.99% | 10000 nM 2.49%

COc1cccc2c1C(=O)c1c(O)c3c(c(O)c1C2=O)C[C@@](O)(C(=O)CO)C[C@@H]3O[C@H]1C[C@H](N)[C@@H](O)[C@H](C)O1 [Epirubicin Hydrochloride]
inactive: 1 nM 1.23% | 8.33 nM 1.09% | 100 nM 0.605% | 833.33 nM 1.46% | 10000 nM -4.63%

Cn1c(=O)c2c(ncn2CCO)n(C)c1=O [etofylline]
inactive: 1 nM 0.6% | 8.33 nM 0.32% | 100 nM -0.66% | 833.33 nM -1.82% | 10000 nM -1.01%

Cc1c(CC(C)(C)C(=O)O)n(Cc2ccc(Cl)cc2)c2ccc(F)cc12
inactive: 1 nM 3.46% | 8.33 nM 2.25% | 100 nM 4.56% | 833.33 nM 3.57% | 10000 nM 1.6%

Nc1ncnc2c1nc(Br)n2[C@@H]1O[C@@H]2COP(=O)(O)O[C@H]2[C@H]1O [8-bromo-cAMP]
inactive: 1 nM 2.13% | 8.33 nM 0.61% | 100 nM 1.53% | 833.33 nM -1.33% | 10000 nM -0.37%

CCCCCCCCNC(C)C(O)c1ccc(SC(C)C)cc1 (stereo not given) [suloctidil]
inactive: 1 nM 0.05% | 8.33 nM -0.56% | 100 nM -0.38% | 833.33 nM 0.21% | 10000 nM -0.41%

CC(C)(C)C(=O)CN1C(=O)[C@H](NC(=O)Nc2cccc(C(=O)O)c2)CN(C2CCCCC2)c2ccccc21 [nastorazepide]
inactive: 1 nM -1.25% | 8.33 nM -0.99% | 100 nM 0.77% | 833.33 nM 0.71% | 10000 nM -1.1%

COc1ccc(CNCc2cccc3ccccc23)cc1
inactive: 1 nM -2.74% | 8.33 nM -2.35% | 100 nM -0.58% | 833.33 nM -2.06% | 10000 nM -0.83%

O=C(Nc1ccccc1)c1ccccc1O [salicylanilide]
inactive: 1 nM -4.46% | 8.33 nM -2.22% | 100 nM -1.24% | 833.33 nM 1.14% | 10000 nM 0.54%

CCCn1c(=O)c2[nH]c(C3CCCC3)nc2n(CCC)c1=O
inactive: 1 nM 2.33% | 8.33 nM 2.47% | 100 nM 1.58% | 833.33 nM -1.44% | 10000 nM 1.86%

CN1CCN(C(=O)c2nc3ccc(Cl)cc3[nH]2)CC1
inactive: 1 nM -2% | 8.33 nM 1.3% | 100 nM 0.78% | 833.33 nM 1.23% | 10000 nM 1.76%

CCOc1ccc(Cc2cc([C@]34OC[C@](CO)(O3)[C@@H](O)[C@H](O)[C@H]4O)ccc2Cl)cc1 [ertugliflozin]
inactive: 1 nM -4.37% | 8.33 nM -4.65% | 100 nM -2.3% | 833.33 nM -0.17% | 10000 nM 0.59%

CCCCCCCCCCCCc1ccc(S(=O)(=O)Nc2nncs2)cc1
inactive: 1 nM -0.85% | 8.33 nM 0.48% | 100 nM -0.22% | 833.33 nM -2.3% | 10000 nM -0.65%
